# According to paper PMC7862700, “An all-to-all approach to the identification of sequence-specific readers for epigenetic DNA modifications on cytosine”:
# Experiments:
# Assay in all cases: DAPPL (digital affinity profiling via proximity ligation, sequencing); 10 mM Tris-HCl pH 7.5, 50 mM NaCl, 1 mM DTT, 4% glycerol, room temperature, 30 min; GST-TFs on glutathione beads, 16-mer random dsDNA library, 0.1% formaldehyde crosslink after washing; high values mean tight binding
# FEV = target: T1, FEV (Homo sapiens, UniProt Q99581 1-238); details: protein: recombinant; tags: N-terminal GST; dsDNA, one strand shown
# T1 sequence: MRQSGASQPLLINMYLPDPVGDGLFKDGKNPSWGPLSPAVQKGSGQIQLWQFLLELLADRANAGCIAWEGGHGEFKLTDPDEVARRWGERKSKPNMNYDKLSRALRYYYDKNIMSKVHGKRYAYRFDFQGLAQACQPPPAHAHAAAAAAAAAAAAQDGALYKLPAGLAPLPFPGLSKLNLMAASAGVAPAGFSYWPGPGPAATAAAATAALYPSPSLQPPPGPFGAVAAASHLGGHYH
# How it was run: (§1)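 Pools were built from human transcription factors expressed in yeast as GST fusions, captured on glutathione beads and DNA-barcoded, along with a tag-only sample. Incubation with 200 nmole of a 16-mer random double-stranded DNA library lasted 30 min at room temperature in Tris/NaCl/DTT/glycerol buffer, and was followed by washing, 0.1% formaldehyde crosslinking, proximity ligation, PCR amplification and Illumina NextSeq500 sequencing. Binding signal is the quotient of each hexamer's read frequency for a factor and its frequency for the tag-only sample.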
# ETV5 = ETV5 (Homo sapiens, UniProt P41161 1-510); details: protein: recombinant; tags: N-terminal GST; dsDNA, one strand shown
# How it was run: as §1
# HSF1 = HSF1 (Homo sapiens, UniProt Q00613 1-529); details: protein: recombinant; tags: N-terminal GST; chain copies: 3; dsDNA, one strand shown
# How it was run: as §1
# SPIC = target: T2, SPIC (Homo sapiens, UniProt Q8N5J4 1-248); details: protein: recombinant; tags: N-terminal GST; dsDNA, one strand shown
# T2 sequence: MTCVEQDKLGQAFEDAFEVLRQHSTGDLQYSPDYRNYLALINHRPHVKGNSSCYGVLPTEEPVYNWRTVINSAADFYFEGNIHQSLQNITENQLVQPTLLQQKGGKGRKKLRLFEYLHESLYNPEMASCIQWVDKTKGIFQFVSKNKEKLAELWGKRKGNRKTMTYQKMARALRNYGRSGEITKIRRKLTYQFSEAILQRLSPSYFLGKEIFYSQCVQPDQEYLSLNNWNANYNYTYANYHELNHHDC
# How it was run: as §1
# ELF4 = ELF4 (Homo sapiens, UniProt Q99607 1-663); details: protein: recombinant; tags: N-terminal GST; dsDNA, one strand shown
# How it was run: as §1
# ELK4 = target: T3, ELK4 (Homo sapiens, UniProt P28324-2 1-405); details: protein: recombinant; tags: N-terminal GST; dsDNA, one strand shown
# T3 sequence: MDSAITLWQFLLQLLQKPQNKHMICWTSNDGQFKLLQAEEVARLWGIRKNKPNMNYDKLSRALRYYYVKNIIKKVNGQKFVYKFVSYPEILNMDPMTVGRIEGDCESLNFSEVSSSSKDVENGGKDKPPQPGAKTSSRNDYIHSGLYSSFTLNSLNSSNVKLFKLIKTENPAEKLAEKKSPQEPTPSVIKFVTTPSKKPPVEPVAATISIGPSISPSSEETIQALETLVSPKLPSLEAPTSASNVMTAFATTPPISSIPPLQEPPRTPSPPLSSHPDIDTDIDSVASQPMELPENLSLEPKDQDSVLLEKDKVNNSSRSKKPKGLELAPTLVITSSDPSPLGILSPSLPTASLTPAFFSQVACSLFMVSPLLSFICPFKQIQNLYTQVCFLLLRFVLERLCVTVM
# How it was run: as §1
# ETV2 = target: T4, ETV2 (Homo sapiens, UniProt O00321 1-342); details: protein: recombinant; tags: N-terminal GST; dsDNA, one strand shown
# T4 sequence: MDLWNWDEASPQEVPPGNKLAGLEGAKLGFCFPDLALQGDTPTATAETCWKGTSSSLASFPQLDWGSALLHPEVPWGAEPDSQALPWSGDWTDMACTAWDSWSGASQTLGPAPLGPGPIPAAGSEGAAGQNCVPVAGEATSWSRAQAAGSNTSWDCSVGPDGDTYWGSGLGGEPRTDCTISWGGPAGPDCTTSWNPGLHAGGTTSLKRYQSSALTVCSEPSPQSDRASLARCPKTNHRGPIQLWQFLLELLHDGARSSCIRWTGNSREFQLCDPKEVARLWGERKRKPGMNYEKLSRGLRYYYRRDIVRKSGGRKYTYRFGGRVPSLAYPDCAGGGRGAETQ
# How it was run: as §1
# ELF3 = target: T5, ELF3 (Homo sapiens, UniProt P78545 1-371); details: protein: recombinant; tags: N-terminal GST; dsDNA, one strand shown
# T5 sequence: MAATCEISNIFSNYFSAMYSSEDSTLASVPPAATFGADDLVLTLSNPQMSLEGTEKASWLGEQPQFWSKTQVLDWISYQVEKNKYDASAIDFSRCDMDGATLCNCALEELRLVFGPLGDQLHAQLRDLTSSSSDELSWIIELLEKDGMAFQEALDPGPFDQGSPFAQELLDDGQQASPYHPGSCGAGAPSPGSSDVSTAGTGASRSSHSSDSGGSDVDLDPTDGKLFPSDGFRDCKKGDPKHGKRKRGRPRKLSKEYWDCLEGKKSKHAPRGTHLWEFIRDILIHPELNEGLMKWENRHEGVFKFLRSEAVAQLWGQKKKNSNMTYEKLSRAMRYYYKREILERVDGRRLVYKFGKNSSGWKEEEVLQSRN
# How it was run: as §1
# ETV1 = ETV1 (Homo sapiens, UniProt P50549 1-477); details: protein: recombinant; tags: N-terminal GST; dsDNA, one strand shown
# How it was run: as §1
# Sequence of HSF1 (Q00613 whole entry): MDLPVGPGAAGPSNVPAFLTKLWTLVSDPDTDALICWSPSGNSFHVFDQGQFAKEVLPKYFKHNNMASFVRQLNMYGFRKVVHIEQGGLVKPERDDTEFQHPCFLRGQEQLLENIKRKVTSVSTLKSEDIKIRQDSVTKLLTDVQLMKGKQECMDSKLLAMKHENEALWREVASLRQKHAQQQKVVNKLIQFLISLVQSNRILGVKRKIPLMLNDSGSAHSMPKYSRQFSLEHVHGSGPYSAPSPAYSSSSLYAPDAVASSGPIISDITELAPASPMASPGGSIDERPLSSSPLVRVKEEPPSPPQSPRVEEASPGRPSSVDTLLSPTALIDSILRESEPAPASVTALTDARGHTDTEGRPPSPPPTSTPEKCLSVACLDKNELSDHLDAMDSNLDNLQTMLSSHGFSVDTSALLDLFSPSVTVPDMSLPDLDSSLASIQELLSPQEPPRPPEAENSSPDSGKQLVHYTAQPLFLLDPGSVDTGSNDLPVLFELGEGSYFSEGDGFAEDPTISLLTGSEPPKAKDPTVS
# Sequence of ETV5 (P41161 whole entry): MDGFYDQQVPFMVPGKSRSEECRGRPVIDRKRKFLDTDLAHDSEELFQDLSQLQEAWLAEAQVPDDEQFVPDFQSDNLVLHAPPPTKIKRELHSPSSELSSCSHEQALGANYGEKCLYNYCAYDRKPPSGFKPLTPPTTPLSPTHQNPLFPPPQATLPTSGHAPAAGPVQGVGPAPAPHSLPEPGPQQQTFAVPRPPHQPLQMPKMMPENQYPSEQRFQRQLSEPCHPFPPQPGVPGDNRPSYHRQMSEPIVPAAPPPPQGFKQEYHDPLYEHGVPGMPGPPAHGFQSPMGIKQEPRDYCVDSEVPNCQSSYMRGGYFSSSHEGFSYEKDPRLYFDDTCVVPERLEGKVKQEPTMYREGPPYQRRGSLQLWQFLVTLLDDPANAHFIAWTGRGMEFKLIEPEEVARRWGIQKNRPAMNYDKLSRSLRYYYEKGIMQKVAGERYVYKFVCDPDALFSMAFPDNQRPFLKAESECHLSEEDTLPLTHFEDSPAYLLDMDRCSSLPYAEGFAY
# Sequence of ETV1 (P50549 whole entry): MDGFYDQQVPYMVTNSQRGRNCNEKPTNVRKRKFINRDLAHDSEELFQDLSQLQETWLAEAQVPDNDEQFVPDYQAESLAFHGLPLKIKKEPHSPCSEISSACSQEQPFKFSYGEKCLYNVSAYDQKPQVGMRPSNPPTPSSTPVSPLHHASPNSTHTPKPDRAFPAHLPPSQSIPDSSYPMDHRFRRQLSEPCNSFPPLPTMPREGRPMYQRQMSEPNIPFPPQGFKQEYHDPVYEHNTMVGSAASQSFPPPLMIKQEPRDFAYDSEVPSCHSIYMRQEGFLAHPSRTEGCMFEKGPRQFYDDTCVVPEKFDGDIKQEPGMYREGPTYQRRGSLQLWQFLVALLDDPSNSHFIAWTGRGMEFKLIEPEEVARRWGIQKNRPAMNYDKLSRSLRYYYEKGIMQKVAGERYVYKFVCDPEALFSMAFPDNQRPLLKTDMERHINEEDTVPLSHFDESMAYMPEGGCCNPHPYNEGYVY
# Sequence of ELF4 (Q99607 whole entry): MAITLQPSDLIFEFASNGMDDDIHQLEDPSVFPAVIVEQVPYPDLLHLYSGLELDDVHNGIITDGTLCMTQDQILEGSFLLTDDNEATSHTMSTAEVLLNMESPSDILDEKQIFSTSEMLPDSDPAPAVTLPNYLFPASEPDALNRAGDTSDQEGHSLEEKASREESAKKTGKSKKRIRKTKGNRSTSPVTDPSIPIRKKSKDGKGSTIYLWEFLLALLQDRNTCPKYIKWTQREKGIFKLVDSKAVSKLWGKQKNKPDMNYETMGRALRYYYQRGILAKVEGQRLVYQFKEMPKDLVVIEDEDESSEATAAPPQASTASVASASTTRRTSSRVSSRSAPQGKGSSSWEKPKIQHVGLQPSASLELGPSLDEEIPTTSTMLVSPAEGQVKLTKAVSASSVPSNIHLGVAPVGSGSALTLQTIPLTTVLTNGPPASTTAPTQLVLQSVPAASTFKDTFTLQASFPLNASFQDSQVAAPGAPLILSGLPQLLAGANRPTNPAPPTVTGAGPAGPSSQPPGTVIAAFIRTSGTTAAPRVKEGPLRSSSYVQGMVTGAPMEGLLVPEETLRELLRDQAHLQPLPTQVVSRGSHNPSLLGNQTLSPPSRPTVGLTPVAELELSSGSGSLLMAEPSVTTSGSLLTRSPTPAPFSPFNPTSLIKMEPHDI
sequence,measurement,setting,value
GAAGTA,binding signal,FEV,"2.05 fold enrichment (6-mer frequency, TF over GST control)"
same,binding signal,ETV5,"2.16 fold enrichment (6-mer frequency, TF over GST control)"
same,binding signal,HSF1,"1.02 fold enrichment (6-mer frequency, TF over GST control)"
same,binding signal,SPIC,"2.19 fold enrichment (6-mer frequency, TF over GST control)"
same,binding signal,ELF4,"1.74 fold enrichment (6-mer frequency, TF over GST control)"
same,binding signal,ELK4,"1.71 fold enrichment (6-mer frequency, TF over GST control)"
same,binding signal,ETV2,"1.89 fold enrichment (6-mer frequency, TF over GST control)"
same,binding signal,ELF3,"2.08 fold enrichment (6-mer frequency, TF over GST control)"
same,binding signal,ETV1,"2.11 fold enrichment (6-mer frequency, TF over GST control)"
